# Test results: PubChem BioAssay
# Values joined by “and” are separate entries in the source; they are usually repeats but may differ in a detail not shown here. Identical values can stand only once. Active and inactive are the calls of the source.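 The calls were made as follows, unless noted: active = mean z-score across replicates of 1.96 or higher in either the MELAS or the Rieske mutant cell line; inactive = the rest.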
# What was measured:
# [1] = yeast 75Q aggregation reduction – 75Q-TubU reporter (AID 1593); settings: Yeast 75Q polyglutamine aggregation reporter
# [2] = blockers of cytochrome c efflux from mitochondria – biochemical, purified mitochondria (AID 1603); settings: stronger effect = lower value;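 also: mouse liver mitochondria challenged with calcium chloride; signal normalized to the plate average as 100%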
# [3] = polyglutamine aggregate formation blockers (AID 1604); settings: polyglutamine-induced protein aggregation inhibition assay; stronger effect = higher value; tested at 2.5 µM
# [4] = P. berghei load reduction in hepatocytes – cell-based, HepG2, luciferase luminescence, HepG2 viability, primary screen (AID 624349; in the data active = parasite load remaining mostly below about 12%, no sharp cut-off; inactive = mostly above about 10%;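 also: 100% = mean of DMSO negative control wells on the same plate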); settings: P. berghei liver stage in HepG2, luciferase luminescence, concentration not given here; parasite load remaining: stronger effect = lower value; viability: measured here: HepG2 viability without parasites
# [5] = Wnt pathway potentiators raising nuclear beta-catenin – imaging, WNT3A-conditioned medium, mouse C2C12, NPC library, primary screen (AID 1117326; in the data active = nuclear beta-catenin stimulation mostly above about 4.2%, no sharp cut-off; inactive = mostly below about 10%); settings: stronger effect = higher value
# [6] = stimulators of insulin release from INS-1E, primary screen, cell-based, 5 mM glucose, NPC library (AID 1117329;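 active = compound raises insulin release from rat beta cells at 5 mM glucose, no numeric limit stated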); settings: rat INS-1E insulin secretion, at 10 µM, stronger effect = higher value
# [7] = growth inhibition of GSK3B-pretreated HCT116 cells – cell-based, CellTiter-Glo, 0.2 to 20 µM (AID 1117336;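 active = compounds lowering colon cancer cell viability after pretreatment blocking the GSK3B kinase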); settings: HCT116 viability after GSK3B inhibitor, at 20 µM, stronger effect = higher value
# [8] = inhibition of endothelial tube formation, primary screen, imaging, VEGF stimulated, CD31 staining, tube area, NPC library (AID 1117340;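 active = compound that reduces growth-factor-driven endothelial tube area in a mixed cell culture, no cutoff stated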); settings: VEGF-stimulated ADSC/ECFC co-culture, at 10 µM, stronger effect = higher value
# [9] = GLP1 release stimulators, primary, NCI-H716, NPC library (AID 1117341;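 active = compound raises GLP1 secretion from the human gut endocrine cells, with no numeric limit stated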); settings: NCI-H716 cells, at 10 µM, stronger effect = higher value
# [10] = HCT116 colon cancer cell growth inhibition, primary screen, CellTiter-Glo luminescence, NPC library (AID 1117342;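 active = compounds that lower survival of HCT116 colon cancer cells in the luminescence readout, no numeric limit stated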); settings: at 20 µM (top of the series)
# [11] = reduced SW480 viability measured with CellTiter-Glo, NPC library, primary (AID 1117343;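 active = compounds that lower viability of the colon cancer cells in the luminescence readout, with no numeric limit stated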); settings: CellTiter-Glo luminescence; at 20 µM (top of the series)
# [12] = NPC library primary testing for decreased DLD-1 cell viability via CellTiter-Glo (AID 1117346;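 active = compounds that lower survival of DLD-1 colon cancer cells in the luminescence readout, no cutoff given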); settings: DLD-1 viability, CellTiter-Glo luminescence; at 20 µM (top of the series)
# [13] = target: 6-phosphogluconate dehydrogenase, decarboxylating (Homo sapiens) (UniProt P52209); assay: inhibition of human phosphogluconate dehydrogenase – biochemical, recombinant enzyme, NADPH absorbance, primary screen (AID 1159550;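 active = at least 20% inhibition of 6-phosphogluconate dehydrogenase activity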); settings: recombinant 6PGD, NADPH absorbance 341 nm; at 10 µM; stronger effect = higher value
# 6-phosphogluconate dehydrogenase, decarboxylating (Homo sapiens), sequence (P52209 whole entry, looked up): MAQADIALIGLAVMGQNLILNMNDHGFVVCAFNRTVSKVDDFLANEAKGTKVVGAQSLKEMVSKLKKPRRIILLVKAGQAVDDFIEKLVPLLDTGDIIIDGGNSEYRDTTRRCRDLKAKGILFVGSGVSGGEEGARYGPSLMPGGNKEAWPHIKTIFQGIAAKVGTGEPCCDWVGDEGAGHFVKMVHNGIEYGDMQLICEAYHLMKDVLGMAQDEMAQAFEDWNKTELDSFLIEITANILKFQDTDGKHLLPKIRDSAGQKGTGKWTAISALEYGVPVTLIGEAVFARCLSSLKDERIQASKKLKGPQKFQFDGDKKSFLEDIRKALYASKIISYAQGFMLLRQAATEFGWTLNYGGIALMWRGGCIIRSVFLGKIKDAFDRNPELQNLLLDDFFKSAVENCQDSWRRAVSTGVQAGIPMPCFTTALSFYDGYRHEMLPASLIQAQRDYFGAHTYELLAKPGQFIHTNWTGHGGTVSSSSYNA
# [14] = EMT-state selective cytotoxicity in co-culture – imaging, PC-3E GFP, TEM4-18 mCherry, primary screen (AID 1345086;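 active = compounds killing one labelled cell type while sparing the other, by normalised counts and ratio limits, not self-fluorescent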;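 as to all read-outs here: cells exposed to compound for 72 h before imaging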;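 as to red/green cell ratio (normalised): normalised mesenchymal count divided by normalised epithelial count so high means epithelial killing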); settings: PC-3E GFP / TEM4-18 mCherry co-culture, imaging cell counts, at 1 µM; for red/green cell ratio (normalised): actives lie on both sides
# [15] = test system: Aerobactin synthetase IucA (Klebsiella pneumoniae hvKP1); assay: IucA enzyme inhibition, primary screen, biochemical, Spectrum library (AID 1346200; call rule not given here;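 also: 100% = wells without compound and 0% = wells lacking enzyme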); settings: malachite green pyrophosphate, A620, at 8 µM, stronger effect = lower value
# [16] = viability loss with induced miR-34 in A549 – imaging, A549 dox-inducible miR-34, nuclei and caspase counts, primary screen (AID 1347080;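 active = compounds whose cell count with miR-34 switched on is under 0.7 times the count with it off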); settings: A549 miR-34 inducible, Hoechst nuclei count, 48 h
# [17] = MELAS cybrid and Rieske KO viability enhancers – cell-based, MELAS cybrids, Rieske KO mouse fibroblasts, CellTiter-Glo, primary screen (AID 1508586); settings: low glucose;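 also: z relative to plate mean and SD of compound and empty wells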
# [18] = target: NAD(+) hydrolase SARM1 (Homo sapiens) (UniProt Q6SZW1); assay: blocking NAD cleavage by SARM1 SAM-TIR – cell lysate, NAD-Glo luminescence (AID 1508614;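 active = compound whose remaining NAD level is above about 45 nM, limit read from the data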;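 also: higher remaining NAD means stronger inhibition of SARM1 NADase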); settings: SAM-TIR HEK293T lysate NADase, at 1 µM, stronger effect = higher value
# NAD(+) hydrolase SARM1 (Homo sapiens), sequence (Q6SZW1 whole entry, looked up, the tested form may be a part): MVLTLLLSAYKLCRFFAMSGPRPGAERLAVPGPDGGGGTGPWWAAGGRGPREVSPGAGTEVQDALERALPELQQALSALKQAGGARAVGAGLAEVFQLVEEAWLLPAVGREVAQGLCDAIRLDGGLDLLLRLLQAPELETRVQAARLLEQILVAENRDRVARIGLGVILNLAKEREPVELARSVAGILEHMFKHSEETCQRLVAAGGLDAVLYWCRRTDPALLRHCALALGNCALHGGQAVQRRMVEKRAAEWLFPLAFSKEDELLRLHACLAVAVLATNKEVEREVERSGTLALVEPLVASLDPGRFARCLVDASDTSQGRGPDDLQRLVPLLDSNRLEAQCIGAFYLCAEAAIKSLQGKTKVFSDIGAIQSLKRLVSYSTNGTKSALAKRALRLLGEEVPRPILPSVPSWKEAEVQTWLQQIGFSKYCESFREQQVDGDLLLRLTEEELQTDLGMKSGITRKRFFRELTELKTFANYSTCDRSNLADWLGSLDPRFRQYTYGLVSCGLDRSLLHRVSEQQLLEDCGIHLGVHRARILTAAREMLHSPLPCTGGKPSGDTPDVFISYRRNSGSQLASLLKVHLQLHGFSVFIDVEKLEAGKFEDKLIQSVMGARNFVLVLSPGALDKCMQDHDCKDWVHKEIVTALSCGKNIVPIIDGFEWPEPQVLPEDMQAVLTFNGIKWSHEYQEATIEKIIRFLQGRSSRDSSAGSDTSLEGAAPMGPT
# [19] = target: Mitogen-activated protein kinase 7 (Homo sapiens) (UniProt Q13164); assay: Gal4-ERK5 driven luciferase induction – cell-based, HTS, primary screen (AID 1508626;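 active = luciferase signal above three times the same-plate solvent-only control wells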;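 also: luciferase driven by Gal4-ERK5 fusion binding five Gal4 sites before minimal TATA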); settings: HeLa Gal4-ERK5 transactivation, 18 h, at 5 µM, stronger effect = higher value
# Mitogen-activated protein kinase 7 (Homo sapiens), sequence (Q13164 whole entry, looked up, the tested form may be a part): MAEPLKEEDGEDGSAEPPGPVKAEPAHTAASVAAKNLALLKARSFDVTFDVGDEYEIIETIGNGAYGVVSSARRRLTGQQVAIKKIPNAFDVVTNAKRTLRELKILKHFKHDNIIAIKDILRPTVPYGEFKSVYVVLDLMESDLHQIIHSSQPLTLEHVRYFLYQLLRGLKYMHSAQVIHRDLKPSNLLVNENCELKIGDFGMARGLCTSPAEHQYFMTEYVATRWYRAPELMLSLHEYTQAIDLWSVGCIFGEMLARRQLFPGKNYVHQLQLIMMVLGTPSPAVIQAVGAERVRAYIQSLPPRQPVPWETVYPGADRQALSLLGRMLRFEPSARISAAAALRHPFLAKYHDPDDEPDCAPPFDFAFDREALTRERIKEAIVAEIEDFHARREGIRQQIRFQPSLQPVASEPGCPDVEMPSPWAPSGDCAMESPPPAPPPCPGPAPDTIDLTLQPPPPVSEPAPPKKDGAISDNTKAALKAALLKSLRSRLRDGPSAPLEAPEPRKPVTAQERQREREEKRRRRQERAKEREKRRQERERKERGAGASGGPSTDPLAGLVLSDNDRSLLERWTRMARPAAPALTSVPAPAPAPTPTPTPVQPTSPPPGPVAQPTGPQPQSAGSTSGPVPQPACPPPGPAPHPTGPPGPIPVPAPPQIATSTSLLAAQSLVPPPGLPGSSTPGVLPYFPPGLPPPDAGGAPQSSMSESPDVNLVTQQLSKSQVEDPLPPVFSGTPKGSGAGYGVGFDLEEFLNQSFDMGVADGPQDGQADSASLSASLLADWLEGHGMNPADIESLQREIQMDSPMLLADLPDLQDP
# [20] = galactose survival enhancers in mitochondrial complex I cybrids – cell-based, galactose medium, ATP luminescence, primary screen (AID 1645843;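 active = z-score of at least 1.8 in each of two replicates, scored against plate mean and spread of sample wells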;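 also: positive z means more ATP and so rescue of galactose-driven cybrid death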); settings: complex I mutant cybrid cells, 72 h, stronger effect = higher value
# [21] = measured here: epithelial PC-3E GFP cell survival
# [22] = measured here: mesenchymal TEM4-18 mCherry cell survival
# [23] = measured here: relative caspase fold change +Dox/-Dox
# [24] = measured here: total cells with miR-34 induction, stronger effect = lower value
# [25] = measured here: total cells without miR-34 induction
# [26] = MELAS cybrid survival, CellTiter-Glo 48 h, stronger effect = higher value
# [27] = Rieske KO mouse fibroblast survival, CellTiter-Glo 72 h
structure (smiles),measurement,setting,value
CC(C)(C)NCC(O)c1cc(Cl)c(N)c(Cl)c1 (configuration not stated),score,[1],1.52
same,cytochrome c release ratio,[2],1.06
same,inhibition of aggregation,[3],29.4%
same,parasite load remaining,[4],72.5% (inactive) and 86% (inactive) and 37.5% (inactive)
same,viability,[4],109% and 74.6% and 102%
same,nuclear beta-catenin stimulation,[5]; at 10 µM,0% (inactive)
same,nuclear beta-catenin stimulation,"[5]; stimulation, at 2 µM",1.4%
same,insulin secretion stimulation,[6],3.8% (inactive)
same,viability decrease,[7],-1.4% (inactive)
same,tube area decrease,[8],13.7% (inactive)
same,GLP1 secretion stimulation,[9],0.6% (inactive)
same,inhibition of viability,[10],24.9% (inactive)
same,viability decrease (inhibition),[11],15.4% (inactive)
same,viability decrease (inhibition),[12],10.4% (inactive)
same,inhibition,[13],-5.11% (inactive)
same,red/green cell ratio (normalised),[14],1.04 (inactive)
same,normalised cell number,[14]; [21],1.05
same,normalised cell number,[14]; [22],1.09
same,activity remaining,[15],115% (inactive)
same,fold change,[16]; stronger effect = lower value,0.844 (inactive) and 0.889 (inactive)
same,fold change,[16]; [23],1.23 and 1.3
same,cell count,[16]; [24],8390 and 9780
same,cell count,[16]; [25],9940 and 11000
same,z-score,[17]; [26],0.503 (inactive) and 0.285 (inactive)
same,z-score,[17]; [27],0.0878 and 0.551
same,remaining NAD,[18],10 nM (inactive)
same,luciferase signal,[19],44 AU (inactive)
same,z-score,[20],0.41 (inactive)
NC(=O)CN1CCCC1=O,score,[1],1.12
same,cytochrome c release ratio,[2],0.79
same,inhibition of aggregation,[3],1.59%
same,nuclear beta-catenin stimulation,[5]; at 10 µM,-0.1% (inactive)
same,nuclear beta-catenin stimulation,"[5]; stimulation, at 2 µM",1.2%
same,insulin secretion stimulation,[6],0.2% (inactive)
same,viability decrease,[7],-6.65% (inactive)
same,tube area decrease,[8],-16.1% (inactive)
same,GLP1 secretion stimulation,[9],1.9% (inactive)
same,inhibition of viability,[10],-10.5% (inactive)
same,viability decrease (inhibition),[11],10% (inactive)
same,viability decrease (inhibition),[12],0.05% (inactive)
same,inhibition,[13],-18.4% (inactive)
same,red/green cell ratio (normalised),[14],1.04 (inactive)
same,normalised cell number,[14]; [21],0.91
same,normalised cell number,[14]; [22],0.95
same,activity remaining,[15],112% (inactive)
same,z-score,[17]; [26],0.856 (inactive) and 0.336 (inactive)
same,z-score,[17]; [27],-2.44 and 0.0138
same,remaining NAD,[18],10 nM (inactive)
same,luciferase signal,[19],44 AU (inactive)
same,z-score,[20],0.785 (inactive)
CC(=O)Nc1cc([As](=O)(O)O)ccc1O,score,[1],0.97
same,cytochrome c release ratio,[2],1.06
same,inhibition of aggregation,[3],43.7%
same,parasite load remaining,[4],96.4% (inactive) and 52.6% (inactive)
same,viability,[4],66.8% and 91.1%
same,nuclear beta-catenin stimulation,[5]; at 10 µM,4.8% (inactive)
same,nuclear beta-catenin stimulation,"[5]; stimulation, at 2 µM",0.2%
same,insulin secretion stimulation,[6],-0.2% (inactive)
same,viability decrease,[7],-42.6% (inactive)
same,tube area decrease,[8],-21.2% (inactive)
same,GLP1 secretion stimulation,[9],-0.8% (inactive)
same,inhibition of viability,[10],-7.73% (inactive)
same,viability decrease (inhibition),[11],16.9% (inactive)
same,viability decrease (inhibition),[12],-3.7% (inactive)
same,inhibition,[13],17.7% (inactive)
same,red/green cell ratio (normalised),[14],0.8 (inactive)
same,normalised cell number,[14]; [21],1.16
same,normalised cell number,[14]; [22],0.94
same,activity remaining,[15],107% (inactive)
same,fold change,[16]; stronger effect = lower value,0.975 (inactive)
same,fold change,[16]; [23],2.55
same,cell count,[16]; [24],12000
same,cell count,[16]; [25],12300
same,remaining NAD,[18],10 nM (inactive)
same,luciferase signal,[19],52 AU (inactive)
Cc1cccc(C)c1NC1=NCCCS1,score,[1],1.34
same,cytochrome c release ratio,[2],0.7
same,inhibition of aggregation,[3],87.3%
same,nuclear beta-catenin stimulation,[5]; at 10 µM,0.7% (inactive)
same,nuclear beta-catenin stimulation,"[5]; stimulation, at 2 µM",1.8%
same,insulin secretion stimulation,[6],3.2% (inactive)
same,viability decrease,[7],-8.6% (inactive)
same,tube area decrease,[8],-3.5% (inactive)
same,GLP1 secretion stimulation,[9],1.7% (inactive)
same,inhibition of viability,[10],10.6% (inactive)
same,viability decrease (inhibition),[11],-13.1% (inactive)
same,viability decrease (inhibition),[12],2.9% (inactive)
same,inhibition,[13],-17.7% (inactive)
same,red/green cell ratio (normalised),[14],1.15 (inactive)
same,normalised cell number,[14]; [21],1.1
same,normalised cell number,[14]; [22],1.27
same,activity remaining,[15],116% (inactive)
same,z-score,[17]; [26],-0.333 (inactive) and 0.534 (inactive) and -0.793 (inactive)
same,z-score,[17]; [27],-0.0574 and -0.344 and 0.356
same,remaining NAD,[18],10 nM (inactive)
same,luciferase signal,[19],36 AU (inactive)
same,z-score,[20],0.22 (inactive) and 0.48 (inactive)
